Experimental data as given in PubChem BioAssay AID1159580 (chemical genetic matrix, 2015).
Several values for one entry are separate records, joined by “and”; a condition that tells them apart may be missing. Equal values may be shown once. Out of some 5,500 compounds screened, about 2,000 (36%) were called active. Inconclusive results (about 18%) are left out. No stated cut-off is given here; in the data, active means normalized growth mostly below about 0.91 (no sharp cut-off); inconclusive means no clear call, values can overlap the other calls; inactive means mostly above about 0.92. The list shows a part of the results.

Assay: chemical genetic growth profiling, strain panel (AID 1159580);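 further: tested at 20 µM; growth read once vehicle control cultures reached saturation at 30 °C; 1 = growth at the plate median or of vehicle wells; lower values mean less growth of the strain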
Details: growth OD

Measured: normalized growth

Cc1cc(N)c2ccccc2[n+]1CCCCCCCCCC[n+]1c(C)cc(N)c2ccccc21
active: S. cerevisiae deletion strains, locus YJL187C, strain SWE1, active compounds read low 0.066 | S. cerevisiae deletion strains, locus YJR043C, strain POL32, active compounds read low 0.0703 | S. cerevisiae deletion strains, locus YJR075W, strain HOC1, active compounds read low 0.0707 and 0.0679 | S. cerevisiae deletion strains, locus YKL009W, strain mrt4, active compounds read low 0.107 | S. cerevisiae deletion strains, locus YKL068W, active compounds read low 0.0834 | S. cerevisiae deletion strains, locus YKL085W, strain MDH1 (second series), active compounds read low 0.0842 | S. cerevisiae deletion strains, locus YKL085W, strain MDH1, active compounds read low 0.0842 | S. cerevisiae deletion strains, locus YKL160W, strain elf1, active compounds read low 0.0728 | S. cerevisiae deletion strains, locus YKL190W, strain CNB1, active compounds read low 0.0496 | S. cerevisiae deletion strains, locus YKR001C, strain vps1, active compounds read low 0.0684 | S. cerevisiae deletion strains, locus YKR026C, strain gcn3, active compounds read low 0.0705 | S. cerevisiae deletion strains, locus YKR091W, strain srl3, active compounds read low 0.0679 | S. cerevisiae deletion strains, locus YLL001W, strain dnm1, active compounds read low 0.0644 | S. cerevisiae deletion strains, locus YLL026W, active compounds read low 0.0616 | S. cerevisiae deletion strains, locus YLL041C, strain sdh2, active compounds read low 0.0642 | S. cerevisiae deletion strains, locus YLR027C, strain aat2, active compounds read low 0.0617 | S. cerevisiae deletion strains, locus YLR039C, strain RIC1, active compounds read low 0.0806 | S. cerevisiae deletion strains, locus YLR058C, strain SHM2, active compounds read low 0.0484 | S. cerevisiae deletion strains, locus YLR102C, strain apc9, active compounds read low 0.0687 | S. cerevisiae deletion strains, locus YLR221C, strain rsa3, active compounds read low 0.0648 | S. cerevisiae deletion strains, locus YLR258W, strain gsy2, active compounds read low 0.0653 | S. cerevisiae deletion strains, locus YLR262C, strain YPT6 (second series), active compounds read low 0.0835 | S. cerevisiae deletion strains, locus YLR262C, strain YPT6, active compounds read low 0.107 | S. cerevisiae deletion strains, locus YLR268W, strain sec22, active compounds read low 0.0712 | S. cerevisiae deletion strains, locus YLR320W, strain mms22, active compounds read low 0.0855 | S. cerevisiae deletion strains, locus YLR330W, strain CHS5, active compounds read low 0.0547 | S. cerevisiae deletion strains, locus YLR342W, strain FKS1 (second series), active compounds read low 0.0723 | S. cerevisiae deletion strains, locus YLR342W, strain FKS1, active compounds read low 0.0695 | S. cerevisiae deletion strains, locus YLR357W, strain rsc2, active compounds read low 0.126 | S. cerevisiae deletion strains, locus YLR370C, strain arc18, active compounds read low 0.0633 | S. cerevisiae deletion strains, locus YLR371W, strain rom2, active compounds read low 0.0663 | S. cerevisiae deletion strains, locus YLR384C, strain iki3, active compounds read low 0.0616 | S. cerevisiae deletion strains, locus YLR418C, strain cdc73, active compounds read low 0.101 | S. cerevisiae deletion strains, locus YML016C, strain PPZ1, active compounds read low 0.0475 | S. cerevisiae deletion strains, locus YML032C, strain rad52, active compounds read low 0.0723 | S. cerevisiae deletion strains, locus YML120C, strain ndi1, active compounds read low 0.0605 | S. cerevisiae deletion strains, locus YML124C, strain tub3, active compounds read low 0.0637 | S. cerevisiae deletion strains, locus YMR058W, strain fet3, active compounds read low 0.0627 | S. cerevisiae deletion strains, locus YMR078C, strain ctf18, active compounds read low 0.0768 | S. cerevisiae deletion strains, locus YMR125W, strain sto1, active compounds read low 0.0824 | S. cerevisiae deletion strains, locus YMR129W, active compounds read low 0.069 | S. cerevisiae deletion strains, locus YMR205C, strain PFK2, active compounds read low 0.0906 | S. cerevisiae deletion strains, locus YMR223W, strain ubp8, active compounds read low 0.0681 | S. cerevisiae deletion strains, locus YMR231W, strain pep5, active compounds read low 0.0782 | S. cerevisiae deletion strains, locus YMR263W, strain SAP30, active compounds read low 0.0586 | S. cerevisiae deletion strains, locus YMR307W, strain GAS1, active compounds read low 0.119 and 0.0541 | S. cerevisiae deletion strains, locus YNL067W, strain RPL9B, active compounds read low 0.0529 | S. cerevisiae deletion strains, locus YNL071W, strain lat1, active compounds read low 0.0636 | S. cerevisiae deletion strains, locus YNL128W, strain TEP1, active compounds read low 0.0667 and 0.0791 | S. cerevisiae deletion strains, locus YNL153C, strain GIM3, active compounds read low 0.0526 and 0.0904 | S. cerevisiae deletion strains, locus YNL175C, strain NOP13, active compounds read low 0.0762 | S. cerevisiae deletion strains, locus YNL197C, strain WHI3, active compounds read low 0.0722 | S. cerevisiae deletion strains, locus YNL209W, strain ssb2, active compounds read low 0.0673 | S. cerevisiae deletion strains, locus YNL224C, strain SQS1, active compounds read low 0.0723 | S. cerevisiae deletion strains, locus YNL233W, strain BNI4, active compounds read low 0.0625 | S. cerevisiae deletion strains, locus YNL248C, strain rpa49, active compounds read low 0.0815 | S. cerevisiae deletion strains, locus YNL250W, strain rad50, active compounds read low 0.136 | S. cerevisiae deletion strains, locus YNL271C, strain bni1, active compounds read low 0.0837 | S. cerevisiae deletion strains, locus YNL298W, strain CLA4, active compounds read low 0.0752 | S. cerevisiae deletion strains, locus YNL307C, strain MCK1, active compounds read low 0.0714 | S. cerevisiae deletion strains, locus YNL322C, strain KRE1 (second series), active compounds read low 0.0698 | S. cerevisiae deletion strains, locus YNL322C, strain KRE1, active compounds read low 0.0558 | S. cerevisiae deletion strains, locus YNR049C, strain mso1, active compounds read low 0.0605 | S. cerevisiae deletion strains, locus YNR052C, strain pop2, active compounds read low 0.0672 | S. cerevisiae deletion strains, locus YOL006C, strain TOP1, active compounds read low 0.11 | S. cerevisiae deletion strains, locus YOL147C, strain pex11, active compounds read low 0.0611 | S. cerevisiae deletion strains, locus YOR001W, strain rrp6, active compounds read low 0.0775 | S. cerevisiae deletion strains, locus YOR061W, strain CKA2, active compounds read low 0.0489 | S. cerevisiae deletion strains, locus YOR069W, strain VPS5, active compounds read low 0.0494 | S. cerevisiae deletion strains, locus YOR070C, strain gyp1, active compounds read low 0.0633 | S. cerevisiae deletion strains, locus YOR080W, strain dia2, active compounds read low 0.0687 | S. cerevisiae deletion strains, locus YOR083W, strain WHI5 (second series), active compounds read low 0.081 | S. cerevisiae deletion strains, locus YOR083W, strain WHI5, active compounds read low 0.0703 | S. cerevisiae deletion strains, locus YOR106W, strain vam3, active compounds read low 0.065 | S. cerevisiae deletion strains, locus YOR136W, strain idh2, active compounds read low 0.0784 | S. cerevisiae deletion strains, locus YOR144C, strain elg1, active compounds read low 0.0641 | S. cerevisiae deletion strains, locus YOR184W, strain ser1, active compounds read low 0.0725 | S. cerevisiae deletion strains, locus YOR265W, strain rbl2, active compounds read low 0.0616 | S. cerevisiae deletion strains, locus YOR270C, strain vph1, active compounds read low 0.0961 | S. cerevisiae deletion strains, locus YOR290C, strain snf2, active compounds read low 0.0714 | S. cerevisiae deletion strains, locus YOR316C, strain cot1, active compounds read low 0.066 | S. cerevisiae deletion strains, locus YPL051W, strain arl3, active compounds read low 0.0687 | S. cerevisiae deletion strains, locus YPL055C, strain LGE1, active compounds read low 0.0706 and 0.0896 | S. cerevisiae deletion strains, locus YPL078C, strain atp4, active compounds read low 0.0678 | S. cerevisiae deletion strains, locus YPL106C, strain sse1, active compounds read low 0.111 | S. cerevisiae deletion strains, locus YPL240C, strain hsp82, active compounds read low 0.0603 | S. cerevisiae deletion strains, locus YPL241C, strain CIN2, active compounds read low 0.0524 and 0.0485 | S. cerevisiae deletion strains, locus YPR119W, strain clb2, active compounds read low 0.0709 | S. cerevisiae deletion strains, locus YPR141C, strain kar3, active compounds read low 0.0821 | S. cerevisiae deletion strains, locus YPR163C, strain tif3, active compounds read low 0.0791 | S. cerevisiae deletion strains, locus YPR167C, strain met16, active compounds read low 0.0671 | S. cerevisiae deletion strains, strain wtn01, active compounds read low 0.0664 | S. cerevisiae strains, strain wild type, active compounds read low 0.0519
